Screen size: about 360,000 compounds; about 8,200 (2.3%) were called active. Cut-off read from the data, not from the text of the source: active = inhibition above about 27%; inactive = the rest. For the sample, actives were picked, then their nearest neighbours and some compounds at random.

Chain of Fructose-bisphosphate aldolase (Mycobacterium tuberculosis (strain ATCC 25618 / H37Rv)) (P9WQA3 whole entry, looked up): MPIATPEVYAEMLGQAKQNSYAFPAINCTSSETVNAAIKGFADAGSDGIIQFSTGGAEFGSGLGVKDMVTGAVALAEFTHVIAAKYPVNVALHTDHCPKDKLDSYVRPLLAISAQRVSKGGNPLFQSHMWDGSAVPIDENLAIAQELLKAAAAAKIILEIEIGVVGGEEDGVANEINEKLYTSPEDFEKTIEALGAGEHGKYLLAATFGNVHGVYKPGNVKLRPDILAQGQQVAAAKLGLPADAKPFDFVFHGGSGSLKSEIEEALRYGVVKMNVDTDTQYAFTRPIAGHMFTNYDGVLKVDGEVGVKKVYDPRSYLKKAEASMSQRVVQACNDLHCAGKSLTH

The experiment addresses Fructose-bisphosphate aldolase (Mycobacterium tuberculosis (strain ATCC 25618 / H37Rv)) (UniProt P9WQA3). Briefly: M. tuberculosis aldolase activity blockers – biochemical, fluorescence, strain H37Rv, primary screen (AID 588726).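 Note: 0% = vehicle and 100% = reference inhibitor.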 To be noted: purified M. tuberculosis FBA, fluorescence read-out, at 1 µM, stronger effect = higher value.
For `Cc1ccc(C(=O)NC(=S)Nc2ccc3[nH]c(=O)[nH]c3c2)cc1C`, the inhibition is 2.47% (inactive).

Take `COc1ccc(CC(N)c2csc(NC(=O)Nc3ccc(C(C)C)cc3)n2)cc1` (stereo not drawn): the inhibition is -1.36% (inactive). The result for `Cc1ccc(-n2nc3c(c2NC(=O)c2ccc4c(c2)OCO4)CSC3)c(C)c1` reads 0.86% (inactive).

For the compound `O=C1C2C3C=CC(C3)C2C(=O)N1c1ccc(S(=O)(=O)Nc2nccs2)cc1` (stereo not drawn), the inhibition was -2.35% (inactive). The result for `Cc1sc2ncnc(SCC(=O)Nc3ccc(CN4CCCC4)cc3)c2c1C` reads -0.95% (inactive). For `Cc1ccc(S(=O)(=O)c2c(N)n(C)c3nc4ccccc4nc23)cc1`, the inhibition was 195% (active). To `COc1ccccc1CNC(=O)C1CCN(C(=O)[C@@H]2Cc3ccccc3CN2)CC1` belongs -1.63% (inactive); to `Clc1cccc(-c2nc3nc4ccccc4nc3n2Cc2ccco2)c1`, 17.8% (inactive); to `COc1cccc(CN2CCN(Cc3ccc4cccc(F)c4n3)CC2CCO)c1` (stereo not drawn), 2.17% (inactive). To `CCOC(=O)c1[nH]c2ccc(OC)cc2c1NC(=O)N1CCOCC1` belongs 28.4% (active); to `C[C@@H]1C(c2ccc(F)cc2)=NN(c2ccc(Br)cc2)[C@H]1C(=O)N1CCOC1=O`, 20.3% (inactive). With `CCN(CC)c1ncnc2c1ncn2[C@H]1CN(Cc2cccs2)C[C@@H](CO)O1`, the inhibition was 1.17% (inactive). Consider `CCOc1ccc2nc(NCCNC(=O)C(C)(C)C)c(C)cc2c1`, for which the inhibition was 26.1% (inactive). To `Cc1ccc(-c2nc(COC(=O)c3c(C)noc3C)cs2)cc1` belongs 1.63% (inactive). To `O=c1oc2ccccc2cc1-c1cn(-c2ccccc2)c(=S)[nH]1` belongs 40.4% (active); to `Cn1c(CCNS(=O)(=O)c2ccc(F)cc2)nnc1SCc1cccnc1`, -0.16% (inactive); to `CCC(C)(C)NC(=O)C(c1ccccn1)N(C(=O)c1csnn1)c1ccccc1` (stereo not drawn), -0.46% (inactive). With `CCOc1cc(/C=N/NC(=O)c2ccc(CSc3nncn3C)cc2)ccc1OCC(=O)N1CCOCC1`, the inhibition is -1.98% (inactive). The result for `CCc1ccc(OCC(=O)N(Cc2ccccc2)C2CCS(=O)(=O)C2)cc1` (stereo not drawn) reads 4.66% (inactive); that for `COCCNc1nc(-n2nc(C)cc2C)nc2sc3c(c12)CCCC3`, 35.2% (active).

Turning to `Cn1nc(C(C)(C)C)c([N+](=O)[O-])c1C(N)=O`, the inhibition is 1.86% (inactive). Regarding `CCOC(=O)Cn1c(=O)n(Cc2ccc(OC)cc2)c(=O)c2cccnc21`, the inhibition is 99.3% (active). With `CC(C)C1CCN(C(=O)C2CCC(=O)N(C3CCCCCC3)C2)CC1` (stereo not drawn), the inhibition was -1.51% (inactive). The result for `O=c1c2c(nc3cc(-c4cccc(Cl)c4)[nH]n13)CCCC2` reads 3.87% (inactive). With `COc1ccc(CCNC(=O)c2cc3sccc3n2C)cc1OC`, the inhibition is 6.99% (inactive).

Turning to `COc1ccccc1NC(=O)COc1ccc(C(=O)OCC(=O)N(C(C)C)C(C)C)cc1OC`, the inhibition was 33.2% (active).

As for `COc1ccc(NC(=O)c2cccc3c2C(=O)N(CC2CCCO2)C3)cc1OC` (stereo not drawn), the inhibition was -1.34% (inactive). `CCCC(O)(c1ccccc1)C(c1ccccc1)c1ccccn1` (stereo not drawn): the inhibition was -3.41% (inactive). Turning to `CCOc1ccc(S(=O)(=O)NCCSc2ccccc2)cc1`, the inhibition was 1.75% (inactive). As for `Cc1ccc(NC(=O)c2cccnc2C(=O)Nc2ccc(C)cc2)cc1`, the inhibition was 4.35% (inactive).

As to `COc1cc(/C=C/c2ccc(/C=C/c3cc(OC)c(OC)c(OC)c3)cc2)cc(OC)c1OC`, the inhibition was 50.4% (active). To `Cn1nc(C(F)(F)F)cc1-c1ccc(/C=C(\C#N)C(=O)c2cccc(C(F)(F)F)c2)s1` belongs 0.1% (inactive); to `COc1ccccc1CNC(=O)Cn1c(=O)oc2cc(Cl)ccc21`, -1.01% (inactive). To `CN1CCC2(CC1)NC(=O)NC2=O` belongs 0.25% (inactive). To `CCOc1ccc2nc(Nc3nc4ccc(NC(C)=O)cc4s3)sc2c1` belongs 44.8% (active).

With `COc1ccc(-c2cc(=O)oc3cc(OCC(=O)N(C)C4CCS(=O)(=O)C4)ccc23)cc1` (stereo not drawn), the inhibition was 3.8% (inactive). To `CCOc1cc(C2C(C(=O)OC)=CN(C3CCCC3)C=C2C(=O)OC)cc(Br)c1O` belongs 9.72% (inactive); to `COCCCNC(=O)CC1C[C@H](C(=O)N2CCCCC2)[C@@]2(CCc3ccccc3)c3[nH]c4ccccc4c3CCN2C1=O` (stereo partly drawn), 0.45% (inactive); to `C=CCc1cccc2cc(C(=O)N3CCN(C(=O)OCC)CC3)c(=O)oc12`, 1.44% (inactive). The result for `COCCC(=O)Nc1ccc2c(c1)CN(C(=O)CCOC)CC2` reads 2.39% (inactive); that for `CC(Oc1cc2oc(=O)c3c(c2cc1Cl)CCCC3)C(=O)NCc1ccncc1` (stereo not drawn), 26.1% (inactive). The result for `Cc1cccc(C(=O)N2CCC(c3nc4ccccc4s3)CC2)c1` reads -2.02% (inactive); that for `O=[N+]([O-])c1cccc(/C=N/Nc2ncc(Br)cn2)c1`, 144% (active). Take `COc1ccc(C2C3=C(CCCC3=O)N(CC(=O)O)C3=C2C(=O)CCC3)cc1`: the inhibition is 47.7% (active).

Turning to `Cc1cc(C(=O)CC#N)c(C)n1-c1c(C)n(C)n(-c2ccccc2)c1=O`, the inhibition is 2.39% (inactive). `COC(=O)C1C(=O)CC(C)(O)C(C(=O)OC)C1c1ccc2c(c1)OCO2` (stereo not drawn): the inhibition was 0.24% (inactive). The result for `Cc1cc(C(=O)OCC(=O)Nc2ccc(F)c(F)c2)c(C)o1` reads 0.1% (inactive).

As for `COc1ccc(C2CC(c3cccs3)=Nc3ccccc3S2)cc1OC` (stereo not drawn), the inhibition is 6.74% (inactive). To `O=C1CCc2cc(S(=O)(=O)Nc3ccc(C(F)(F)F)cc3)cc3c2N1CC3` belongs 6.49% (inactive); to `CCCc1cc(=O)n2[nH]c(C)c(-c3ccc(Cl)cc3)c2n1`, 27.5% (active); to `CCOC(=O)c1cc2cc(C)ccc2[nH]1`, 31.8% (active). To `CCc1nn(CC(=O)N2CCN(CC)CC2)c(=O)c2cccn12` belongs 2.42% (inactive); to `O=[N+]([O-])c1cccc(C=NN=Cc2ccccc2O)c1`, 1.54% (inactive). To `Cc1oc(CC(C)C)c(CN2CCCC2)c1C(=O)O` belongs -9.07% (inactive); to `COc1ccc(CCNC(=O)CCC(=O)NC2CCCCC2)cc1OC`, 0.12% (inactive). Turning to `OC[C@@H]1CN(Cc2cccs2)C[C@H](n2cnc3c(NC4CCCC4)ncnc32)O1`, the inhibition was -0.13% (inactive).

Consider `Cc1ccc(-c2nc3ccccc3[nH]2)cc1N`, for which the inhibition was 176% (active).

For the compound `CCCN(CCC)CC(O)COc1ccccc1C(=O)Nc1ccccc1` (stereo not drawn), the inhibition is 0.32% (inactive).

One may read the inhibition as the change of the read-out against control, counted positive when it falls.

Source of the values: PubChem BioAssay AID588726 (The Scripps Research Institute Molecular Screening Center, 2011).
